Assay results as given in PubChem BioAssay (EPA / NIEHS).
Values joined by “and” are separate entries in the source; they are usually repeats but may differ in a detail not shown here. Equal entries are not always repeated. Where a structure was tested more than once in an assay, its records may differ in their call. Active and inactive are the calls of the source. The calls were made as follows: active = hit-call score of the fitted dose curve at least 0.9, where 1 is the maximum; inactive = score below 0.9.

test: BSK_hDFCGF_Proliferation: Cell Proliferation Assessment in the BioMAP Diversity Plus: hDFCGF Assay (AID 2283059); conditions: primary human foreskin fibroblasts;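 also: curves fitted for both rise and fall of signal versus DMSO baseline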
Procedure: BSK_hDFCGF is a cell-based, multiplexed-readout assay that uses foreskin fibroblast, a human skin primary cell, with measurements taken at 24 hours after chemical dosing in a 96-well plate.BSK_hDFCGF_Proliferation is an assay component measured in the BSK_hDFCGF assay. It measures […] related to cell proliferation using Sulforhodamine staining technology.Data from the assay component BSK_hDFCGF_Proliferation was analyzed into 1 assay endpoint. This assay endpoint, BSK_hDFCGF_Proliferation, was analyzed with bidirectional fitting relative to DMSO as the negative control and baseline of activity. Using a type of viability reporter, measures of total protein for gain or loss-of-signal activity can be used to understand the viability at the cellular-level. Furthermore, this assay endpoint can be referred to as a secondary readout, because this assay has produced multiple assay endpoints where this one serves a viability function. To generalize the intended target to other relatable targets, this assay endpoint is annotated to the cell cycle intended target family, where the subfamily is proliferation.
The levels of cell surface (or secreted, indicated by the prefix "s") biomarker endpoints were measured by ELISA. Overt cytotoxicity to cells in confluent adherent cultures (all systems other than the BT system) was assessed by measuring total protein levels using sulforhodamine B (SRB) staining in parallel cultures at the time of biomarker measurements, indicated as SRB endpoints. For proliferation assays for adherent cell types, individual cell types are cultured at sub-confluence and relative cell numbers quantified by SRB staining at time points optimized for each system (48 h: 3C and CASM3C systems; 72 h: BT and HDF3CGF systems; 96 h: SAg system). SRB was performed by staining cells with 0.1% SRB after fixation with 10% TCA and reading wells at 560 nm.Viability and proliferation of PBMC (T cells) was quantified by Alamar Blue reduction for the SAg and BT systems. For PBMC viability (referred to as PBMC Cytotoxicity within the assay endpoint names), cells were plated (75,000/well in a 96-well plate) and then chemical samples added for 1 h before addition of activators, SEB and TSST-1 (20 ng/mL final concentration each). Cells were incubated for 90 h. Then, Alamar Blue (20 uL/well) (Invitrogen, Cat DAL1100) was added for 6 h, and the plates were read with a fluorescence microplate reader at 546/580 nm (excitation/emission). For PBMC proliferation, cells were plated and activated as above but incubated for only 16 h prior to addition of Alamar Blue. Plates were read after 6 h.

Structure (SMILES) | outcome | AC50
C[C@@H]1CCN(C(=O)[C@H](CCCN=C(N)N)NS(=O)(=O)c2cccc3c2NC[C@H](C)C3)[C@@H](C(=O)O)C1 | inactive | 
CCOC(=O)C(C#N)=C(c1ccccc1)c1ccccc1 | inactive | 29.5 µM (active)
C1=CC2C3C=CC(C3)C2C1 (stereo not given) | inactive | 
O=C1OC[C@H](Cc2cccc(O)c2)[C@H]1Cc1cccc(O)c1 | inactive | 
CCN(CC)C(=O)N(CC)CC | inactive | 
CC(C=O)Cc1ccc(C(C)(C)C)cc1 (stereo not given) |  | 29.1 µM (active)
c1ccc(Oc2ccccc2)cc1 | inactive | 
CC(=O)C1(C)CC2=C(CCCC2(C)C)CC1C (stereo not given) |  | 10.6 µM (active)
COc1ccc(OC)c(N=Nc2c(O)ccc3ccccc23)c1 |  | 10.2 µM (active)
CCCCCCC(CO)CCCC (stereo not given) |  | 35.1 µM (active) and 31.4 µM (active)
CCCCOC(=O)CCCCCCCC(=O)OCCCC | inactive | 
COc1ccc(CCN2CCC(Nc3nc4ccccc4n3Cc3ccc(F)cc3)CC2)cc1 |  | 5.42 µM (active)
C=C(C)C(=O)OCCOCCOCCOCCOC(=O)C(=C)C | inactive | 
O=C(Nc1ccc2c(O)c(N=Nc3ccc(N=Nc4ccc(S(=O)(=O)O)cc4)cc3)c(S(=O)(=O)O)cc2c1)c1ccccc1 | inactive | 
IC(I)I | inactive | 
C=CC(C)(O)CCC=C(C)C (stereo not given) | inactive | 
CCCCCCCCCCCCCCCC(=O)OC/C=C(C)/C=C/C=C(C)/C=C/C1=C(C)CCCC1(C)C |  | 27.7 µM (active)
C=C(C)[C@H]1CC=C(C)C(=O)C1 | inactive | 
CS(=O)(=O)c1ccc(C2=C(c3ccccc3)C(=O)OC2)cc1 | inactive | 
CC1(C)C2=CCCC(C)(C)[C@]23CC[C@H]1C3 |  | 8.84 µM (active)

Structure (SMILES) | outcome | AC50
Oc1c(Cl)cc(Cl)c(Cl)c1Cc1c(O)c(Cl)cc(Cl)c1Cl |  | 0.113 µM (active)
O=CN1CCOCC1 | inactive | 
c1ccc2cc(Nc3ccc(Nc4ccc5ccccc5c4)cc3)ccc2c1 | inactive | 
CC(=O)c1c(C)c([N+](=O)[O-])c(C(C)(C)C)c([N+](=O)[O-])c1C | inactive | 
CCC(C)c1cc([N+](=O)[O-])cc([N+](=O)[O-])c1OC(=O)OC(C)C (stereo not given) |  | 4.37 µM (active)
CN(C)C(=S)SC(=S)N(C)C |  | 30.2 µM (active)
Clc1cc(Cl)c(-c2c(Cl)c(Cl)cc(Cl)c2Cl)cc1Cl |  | 3.7 µM (active)
CC(CN=Cc1ccccc1O)N=Cc1ccccc1O (stereo not given) | inactive | 
c1ccc(CCc2ccccc2)cc1 |  | 13.8 µM (active)
CCCCN(CCCC)C(=O)N(CCCC)CCCC |  | 3.96 µM (active)
CS(=O)(=O)OCCCCOS(C)(=O)=O | inactive | 
CC(C)(N=C=O)c1cccc(C(C)(C)N=C=O)c1 |  | 29.9 µM (active)
O=C1OC2(c3ccccc31)c1ccc(O)c(Br)c1Oc1c2ccc(O)c1Br |  | 20 µM (active)
CCCCCC(C=O)=Cc1ccccc1 |  | 31.4 µM (active)
CC(C)(C)CC(C)(C)c1ccc(OCCOCC[N+](C)(C)Cc2ccccc2)cc1 |  | 0.496 µM (active)
CSCCC=O | inactive | 
CN(c1nccc(=O)[nH]1)C1CCN(c2nc3ccccc3n2Cc2ccc(F)cc2)CC1 | inactive | 
CC=Cc1ccc(OCC)c(O)c1 | inactive | 
C=C(C)C(=O)OCCOCCOCCOC(=O)C(=C)C | inactive | 
